Records with an inconclusive call do not appear. Entries that show only a call come without a potency. The source made the active and inactive calls. Calls follow the shape of the dose curve; as a rule, active = well fitted cell-killing curve with a large enough effect; inconclusive = small, poorly fitted or top-dose-only effect; inactive = flat fitted curve, though single readings scatter.
Experiment: Cell Viability - LYMP2-022 (AID 987); also: nearly all actives have a fitted effect of over 55% in size
Conditions: LYMP2-022 lymphoblastoid cell viability; series mostly up to 92.2 µM
Description: NIH Chemical Genomics Center [NCGC]
NIH Molecular Libraries Screening Centers Network [MLSCN]
National Institutes of Environmental Health Sciences [NIEHS]
National Toxicology Program [NTP]
We have developed a 1536-well cell-based assay for quantitative high throughput screening (qHTS) against a number of cell lines to determine in vitro cytotoxicity of small molecules. This particular assay uses a human lymphoblastoid cell line (LYMP2-022) purchased from Coriell Institute for Medical Research.
NCGC Assay Protocol Summary:
The CellTiter-Glo luminescent cell viability assay (Promega) is a homogeneous method to measure the number of viable cells in culture. The end point readout of this assay is based on quantitation of intracellular ATP, an indicator of metabolic activity, using the luciferase reaction. Luciferase catalyzes the oxidation of beetle Luciferin to oxyluciferin and light in the presence of ATP. The luminescent signal is proportional to amount of ATP present.
Using the CellTiter-Glo luminescent cell viability assay, the amount of cellular ATP was measured in the lymphoblastoid cell line with complete culture medium following compound treatment for 24 hours. The assay was performed in opaque white Kalypsys 1536-well plates. In the screen, tetraoctylammonium bromide was used as positive control. Library compounds were measured for their ability to cause acute toxicity in the cell line, as reflected by a decrease in intracellular ATP levels, in a concentration-dependent manner. […] AC50 values were determined from concentration-response data modeled with the standard Hill equation.
qHTS protocol for CellTiter Glo lymphoblastoid cellular assay
[Step] [Parameter] [Value] [Description]
1. Reagent; 5 uL; 2500 lymphoblastoid cells/well
2. Time; 5 hr; 37 C incubation
4. Controls; 23 nL; Tetraoctylammonium bromide 6.4pM to 92 uM
5. Time; 24 hr; 37 C incubation
6. Reagent; 5 uL; CellTiter Glo reagent
7. Time; 30 min; Room Temperature
8. Detection; Luminescence; Viewlux plate reader
Keywords: cell viability, cytotoxicity, lymphoblastoid cell line, luminescence, NTPHTS, NTPHTS_NCGC, NIEHS, DSSTox, MLSMR, MLSCN, NIH Roadmap, qHTS, NCGC
Potency is read from the fitted curve at half-maximal effect.

SMILES | Potency
C=CCOC(=O)c1ccccc1C(=O)OCC=C | inactive
COC(=O)c1ccc(C)cc1 | inactive
C=C(C)C1CC=C(C)C(O)C1 (stereo not given) | inactive
Cc1cccc([N+](=O)[O-])c1C | inactive
CC12CCC(CC1=O)C2(C)C (stereo not given) | inactive
O[C@@H]([C@H](O)[C@@H](O)CBr)[C@@H](O)CBr | inactive
CCCCCCCCCCCCCC(=O)O | inactive
CCCCC(CC)CN (stereo not given) | inactive
CCCCOCCO | inactive
ClCCCl | inactive
c1ccccc1 | inactive
O=C(O)c1ccc(O)cc1O | inactive
CC1=CC(C)(C)Nc2ccccc21 | inactive
CCCN(CCC)C(=O)SCC | inactive
Cc1ccc(N)c([N+](=O)[O-])c1 | inactive
OCCNCCO | inactive
Nc1ccc(Cl)cc1Cl | inactive
C=Cc1ccccc1Cl | inactive
Cc1ccc([N+](=O)[O-])c(C)c1 | inactive
NC1=NC(S)C2N=CN=C2N1 (stereo not given) | 12.6 µM (active)

SMILES | Potency
Cc1ccccc1C | inactive
O=C(O)c1ccccc1C(c1ccc(O)cc1)c1ccc(O)cc1 | inactive
COc1c2ccoc2cc2oc(=O)ccc12 | inactive
CC(C)=CCCC(C)CCO (stereo not given) | inactive
C=CC(=C)CCC=C(C)C | inactive
Nc1ccc(S(=O)(=O)O)cc1 | inactive
C[C@H](CCC(=O)O)[C@H]1CC[C@H]2[C@@H]3CC[C@@H]4C[C@H](O)CC[C@]4(C)[C@H]3CC[C@]12C | inactive
COCC(=O)O | inactive
CCCCCCCCO | inactive
c1ccc2scnc2c1 | inactive
O=C1c2ccccc2C(=O)C1c1ccc2ccccc2n1 | inactive
COc1cc(/C=C/c2ccccc2)oc(=O)c1 | inactive
Clc1cc(Cl)c(Cl)cc1Cl | inactive
C=CC(=O)OCCOCCOCCOCCOC(=O)C=C | 12.6 µM (active)
COc1ccc2nc(N)sc2c1 | inactive
COC(=O)CCCCC(=O)OC | inactive
CCC(C)c1ccccc1O (stereo not given) | inactive
Cc1c(N=C=O)cccc1N=C=O | inactive
O=C(O)c1ccccc1 | inactive
CC1(C)CC(N=C=O)CC(C)(CN=C=O)C1 (stereo not given) | inactive
